This passage reports growth results from PubChem BioAssay (NCI).

“And” between values parts separate entries of the source, which are not always exact repeats. Equal values may be shown once. The panel holds about 83,000 compounds, 20% with a hit somewhere; the sample as a whole holds those more often.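 The endpoint reported here, percent growth, reads 100 for growth as untreated, 0 for no net growth and -100 for all cells dead.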 The source made the active and inactive calls. Rule for the calls: active = growth percent below 10; inactive = the rest.

The test system of this assay is SNB-19 CNS. The assay is described as follows: NCI-60 one-dose screen, 48 h (100 = growth as untreated, 0 = no growth, -100 = all killed). The conditions noted are these: 10 µM unless noted.
Turning to `c1ccc2c(c1)O[As](O[As]1Oc3ccccc3O1)O2`, the growth is 82.9% (inactive).

In the case of `CC(=O)Cc1ccc2c(c1)OCO2`, the growth was 98.8% (inactive). Turning to `CCN(CC)CCn1c(=O)n(C)c2ccccc21`, the growth is 113% (inactive).

As to `COc1cc2c(c(OC)c1OC)-c1ccc(O)cc1[C@@H](NC(C)=O)CC2`, the growth was 27.8% (inactive) and 26.4% (inactive). Then `Cc1c2ccncc2c(C)c2c1[nH]c1ccccc12`, with -84.8% (active); and `NC(=O)Oc1cc(OC(N)=O)cc(N(CCCl)CCCl)c1`, with 74.6% (inactive). Regarding `Nc1cccnc1`, the growth is 109% (inactive).

On to `C/C=C(/C)C(=O)O[C@H]1CC[C@@]2(C)[C@@H]3CC[C@H]4[C@]5(O)C[C@H](O)[C@@]6(O)[C@@H](CN7C[C@@H](C)CC[C@H]7[C@@]6(C)O)[C@]5(O)C[C@@]42O[C@@]13O`, for which the growth was 112% (inactive). Then `C[C@]12CCC(=O)C[C@@H]1CC[C@@H]1[C@@H]2CC[C@]2(C)[C@@H](OC(=O)N(CCCl)N=O)CC[C@@H]12`, with 31% (inactive). In the case of `CC1(C)N=C(N)N=C(N)N1c1ccc(CCC(=O)Nc2ccc(S(=O)(=O)F)cc2)cc1`, the growth is 55% (inactive). Regarding `Cc1c(C)c(N)c(C)c(C)c1N`, the growth was 82.1% (inactive). Then `O=S(=O)(F)c1cccc(Cl)c1C[P+](c1ccccc1)(c1ccccc1)c1ccccc1`, with 100% (inactive); and `CN1CCC2(CC1)C(C#N)C(=O)NC(=O)C2C#N` (stereo not drawn), with 99% (inactive).

In the case of `COc1ccc(N)cc1N`, the growth was 101% (inactive). On to `Cc1cc(NC(=O)NCCCOc2ccc(N3C(N)=NC(N)=NC3(C)C)cc2Cl)ccc1S(=O)(=O)F`, for which the growth is 27.7% (inactive). In the case of `O=[N+]([O-])c1cc(Cl)c(Cl)c([N+](=O)[O-])c1Cl` it was 103% (inactive). Then `O=C1c2ccccc2C(=O)N1N1CC1c1ccccc1` (stereo not drawn), with 104% (inactive); and `CC1(C)CN=C(NN=C(/C=C/c2ccc(C(F)(F)F)cc2)/C=C/c2ccc(C(F)(F)F)cc2)NC1`, with 37.9% (inactive). `C#COc1cccc(Nc2ncnc3cc(NC(=O)CF)ccc23)c1`: the growth was 33.7% [6.25 µM] (inactive). As to `COc1ccc(/C=C(/C)[N+](=O)[O-])cc1OC`, the growth is 65.9% (inactive) and 79.3% (inactive). Consider `Cc1cc[n+](CCc2ccccc2)cc1`, for which the growth was 102% (inactive) and 106% (inactive). As to `CC1=C(C)C(=O)O[C@@H]([C@](C)(O)[C@]2(O)CC[C@@]3(O)[C@@H]4C[C@H]5O[C@]56CC=CC(=O)[C@]6(C)[C@H]4CC[C@]23C)C1`, the growth was 30.8% (inactive). For `CC(Oc1ccc(-c2ccccc2)cc1)C(=O)O` (stereo not drawn), the growth was 97% (inactive).

Take `COc1c(O)cc2c(c1OC)-c1ccc(SC)c(=O)cc1C(NC(C)=O)CC2` (stereo not drawn): the growth was 18.5% (inactive). Regarding `Nc1nc(=S)nc(N)[nH]1`, the growth is 97.2% (inactive).

For `O=Cc1cn(Cc2ccccc2)c2ccccc12`, the growth was 93.8% (inactive).

For `O=C(O)C(O)c1ccc(Cl)cc1` (stereo not drawn), the growth was 106% (inactive) and 108% (inactive). Then `C[C@H](O)CCC(=O)c1ccoc1`, with 100% (inactive). Then `c1ccc2c(c1)sc1ccccc12`, with 98.4% (inactive). Regarding `O=C1CN2CCC1CC2`, the growth was 104% (inactive).

Take `Cn1cc(C(=O)C[n+]2ccccc2)c2ccccc21`: the growth is 105% (inactive). Regarding `Cc1cc(C(C)(C)C)ccc1O`, the growth is 111% (inactive). For `N#CC(C#N)=Cc1cccc(F)c1`, the growth was 100% (inactive).
